The panel holds about 79,000 compounds, 15% with a hit somewhere; the sample as a whole holds those more often. The source made the active and inactive calls. Rule as the data show it: active = growth inhibition above about 70%; inactive = the rest.
Assays:
[1] = NCI Yeast Anticancer Drug Screen. Data for the rad50 strain (AID 155);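 also: 0% = growth of vehicle-only cultures of the same strain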; conditions: S. cerevisiae rad50 strain growth inhibition; at 50.0 µM; hits give high values
In short: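 DNA repair mutant yeast, compound exposure, growth read-out; inhibition is taken relative to vehicle.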

[2] = NCI Yeast Anticancer Drug Screen. Data for the mec2-1 strain (AID 157); conditions: S. cerevisiae mec2-1 strain, at 50.0 µM, hits give high values
In short: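 Test agents were screened against the mec2-1 yeast strain, with defined DNA repair or cell cycle alteration. Growth was scored as inhibition against vehicle-only controls.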

[3] = NCI Yeast Anticancer Drug Screen. Data for the sgs1 mgt1 strain (AID 161);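 also: 0% = growth of cultures given vehicle only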; conditions: S. cerevisiae sgs1 mgt1 strain, at 50.0 µM, hits give high values
In short: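 Mutant yeast exposed to compound; growth scored against vehicle-only wells.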

[4] = NCI Yeast Anticancer Drug Screen. Data for the cln2 rad14 strain (AID 165);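 also: 0% = growth equal to vehicle treated cultures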; conditions: S. cerevisiae cln2 rad14 strain, at 50.0 µM, hits give high values
In short: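 Growth of compound-exposed yeast (cln2 rad14 genotype) measured and expressed as inhibition relative to vehicle.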

[5] = NCI Yeast Anticancer Drug Screen. Data for the bub3 strain (AID 167); conditions: S. cerevisiae bub3 mutant strain, at 50.0 µM, hits give high values
In short: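 In this screen, a yeast mutant lacking normal mitotic checkpoint function is challenged with compound. Relative growth versus vehicle gives the inhibition value.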

[6] = NCI Yeast Anticancer Drug Screen. Data for the mlh1 rad18 strain (AID 175); conditions: S. cerevisiae mlh1 rad18 strain growth inhibition; at 50.0 µM; hits give high values
In short: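 In this whole-cell yeast screen, a strain with altered DNA damage repair is challenged with compound, and its growth is measured against matched vehicle-treated controls.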

Measured: growth inhibition

Br/C(=N\Nc1nn[nH]n1)c1ccncc1
inactive: [1] -15.1% | [2] 1.75% | [3] -26.1% | [4] -22% | [5] -21.8% | [6] -28.9%

C/C(=N/N(C)c1ccccc1)C(C)C
inactive: [1] 14.5% | [2] -6.75% | [3] 3.45% | [4] 1.6% | [5] 24.4% | [6] 10.7%

CC(=O)N(CCc1ccccc1)C(C)(C#N)c1ccccc1 (configuration not stated)
inactive: [1] -0.2% | [2] 4% | [3] -30.9% | [4] -22.4% | [5] -12.2% | [6] -29.4%

CCN(CC)CC(O)c1ccc2ccccc2c1 (configuration not stated)
inactive: [1] 47.6% | [2] 13.2% | [3] 25.8% | [4] -21.2% | [5] 22.4% | [6] 40.9%

C=COCCC(C(=O)OCC)C(=O)OCC
inactive: [1] 13.5% | [2] 26.5% | [3] 17.8% | [4] 4.2% | [5] 40.6% | [6] 13.1%

O=C(CC(c1ccccc1)C(Sc1ccccc1)(Sc1ccccc1)Sc1ccccc1)c1ccccc1 (configuration not stated)
inactive: [1] 13.2% | [2] 15.3% | [3] 13.4% | [4] 3% | [5] -1.35% | [6] 7.25%

CC1CC(C)c2ccccc21 (configuration not stated)
inactive: [1] 42.3% | [2] 27.4% | [3] 17.8% | [4] 39.3% | [5] 0.3% | [6] 2.4%

Cc1cccc(NN)c1
inactive: [1] 59.6% | [2] 32.1% | [3] 7.45% | [4] 30% | [5] 23.3% | [6] 32.9%

Nc1cc(C(F)(F)F)ccc1F
inactive: [1] 2.5% | [2] -13.8% | [3] -9% | [4] -5.6% | [5] 6.65% | [6] 27.4%

COC(=O)[C@H]1[C@H]2C[C@@H]3c4[nH]c5ccccc5c4CCN3C[C@H]2C[C@@H](O)[C@@H]1OC(=O)c1cc(OC)c(OC)c(OC)c1
inactive: [1] 23.1% | [2] -1.35% | [3] 19.4% | [4] 8.75% | [5] 21% | [6] 20.9%

NC(=O)C(=CNC(=S)Nc1cccc(C(F)(F)F)c1)C(N)=O
inactive: [1] -45% | [2] -44.5% | [3] -14.8% | [4] 16.4% | [5] 5.5% | [6] -56%

CC1CC=C(C(O)C(C)C)C1 (configuration not stated)
inactive: [1] 0.2% | [2] 6.2% | [3] -2.7% | [4] -11.8% | [5] 4.15% | [6] -0.9%

CC1(C)OC(C)(C)c2c1nnc(-c1cccc([N+](=O)[O-])c1)[n+]2[O-]
inactive: [1] -19.5% | [2] -26.2% | [3] 18.6% | [4] 1.3% | [5] 11.6% | [6] -3.55%

CCOC(=O)C1CSC(N)=N1 (configuration not stated)
inactive: [1] 4.45% | [2] -38.9% | [3] -11.8% | [4] -29.4% | [5] 5.65% | [6] -7.8%

CC(=O)NC1(C)C(=O)N=C(N)N=C1N (configuration not stated)
inactive: [1] 11.2% | [2] 4.3% | [3] 11.1% | [4] -29.8% | [5] -4.9% | [6] 8.8%

O=c1[nH]c2cc(Cl)ccc2nc1/C=C(\O)c1ccc2ccccc2c1
inactive: [1] 27.2% | [2] -5.2% | [3] -6.3% | [4] -3.85% | [5] -16.6% | [6] 25.4%

Brc1cc2c(cc1C=NC1CCCCC1)OCO2
inactive: [1] 25.6% | [2] 22.8% | [3] -4.05% | [4] 6.8% | [5] 18.8% | [6] 43.7%

COc1ccc2ccccc2c1I
inactive: [1] 18.4% | [2] 1.4% | [3] 2.75% | [4] 10.7% | [5] 23.6% | [6] 9.45%

CCOC(=O)c1ccc(NC(=O)SCCC(=O)O)cc1
inactive: [1] 20.9% | [2] -19.9% | [3] -7.1% | [4] 15.8% | [5] -10.2% | [6] 13.8%

O=S(=O)(Oc1ccc(OS(=O)(=O)c2ccccc2)cc1)c1ccccc1
inactive: [1] -8.8% | [2] 1% | [3] -0.3% | [4] 0.05% | [5] 12.5% | [6] 14.6%

O=C(O)c1ccccc1N1C(=O)c2ccccc2C1=O
inactive: [1] 4.95% | [2] -33.2% | [3] -4.1% | [4] 8.2% | [5] 11.2% | [6] -1.55%

CC1(C)OC2(C)CCC1C1C2N1C(=O)Nc1cccc2ccccc12 (configuration not stated)
inactive: [1] -9% | [2] -9.5% | [3] -1.35% | [4] -6.5% | [5] -3.75% | [6] -22.8%

CCC(CO)Nc1nncc2ccccc12 (configuration not stated)
inactive: [1] 2.4% | [2] -3.45% | [3] 1.35% | [4] -31.5% | [5] -10.6% | [6] -12.3%

CN(C)c1nnnn1-c1c(N)n(C)c(=O)n(C)c1=O
inactive: [1] -30.1% | [2] -23.2% | [3] 0% | [4] 6.4% | [5] -26.8% | [6] -27.1%

Cc1ccc(NCCN(C)C)c2c(=O)c3cccc(O)c3sc12
active: [1] 73.5%
inactive: [2] 35.1% | [3] 18.2% | [4] 26.8% | [5] 40.4% | [6] 65%

CN(CO)N=Nc1ccc(C(F)(F)F)cc1
inactive: [1] -6.05% | [2] -0.65% | [3] -10% | [4] -14.2% | [5] 13.2% | [6] 19.8%

c1ccc2c(c1)Oc1ccccc1S2
inactive: [1] -14.2% | [2] -2.9% | [3] -0.15% | [4] 3.85% | [5] 7.35% | [6] -0.3%

O=[N+]([O-])c1ccc(N/N=C/CCCCl)c([N+](=O)[O-])c1
inactive: [1] 6.6% | [2] -17.3% | [3] 13.2% | [4] 12.4% | [5] 11.1% | [6] 9.05%

CC1(Cn2ccc(=O)[nH]c2=O)CC(C2(C)OCCO2)C(=O)O1 (configuration not stated)
inactive: [1] -16.6% | [2] -22.3% | [3] -33.1% | [4] -30.7% | [5] -19% | [6] -14.4%

CSc1cc(C)c(OC(=O)Nc2cc(C)ccc2C)c(C)c1
inactive: [1] -3.45% | [2] 0.8% | [3] 3% | [4] 1% | [5] 33.2% | [6] 9.75%

CC(C)Cc1c(N)nc(NCCCC(N)C(=O)O)[nH]c1=O (configuration not stated)
inactive: [1] 13.5% | [2] -16.9% | [3] -3.55% | [4] 13.1% | [5] 9.8% | [6] 11.8%

O=[N+]([O-])c1cc2c(cc1Cl)C1C(C3C2C2(Cl)C(Cl)=C(Cl)C3(Cl)C2(Cl)Cl)C2(Cl)C(Cl)=C(Cl)C1(Cl)C2(Cl)Cl (configuration not stated)
inactive: [1] 24.4% | [2] 9.6% | [3] 30.2% | [4] 24.2% | [5] 20.6% | [6] 18%

Cn1c(=O)[nH]c(=O)c2[nH]c(=O)c(=O)n(C)c21
inactive: [1] -3.15% | [2] 23.3% | [3] 1.55% | [4] -1.9% | [5] -9.5% | [6] -13.1%

C[NH-].C[NH-].C[NH-].C[NH-].O=C(O)c1cc(C(=O)O)c(C(=O)O)cc1C(=O)O.[Pt+2].[Pt+2]
inactive: [1] -6.25% | [2] -2.6% | [3] -2.05% | [4] -36% | [5] 0.55% | [6] 13.3%

O=C(O)c1cc(=O)c2cc(Cc3ccccc3)ccc2[nH]1
inactive: [1] 4.7% | [2] 6.5% | [3] 10.4% | [4] 9.8% | [5] 11.1% | [6] 12.8%

COC(=O)C(C)c1cccc2ccc3ccccc3c12 (configuration not stated)
inactive: [1] 16.3% | [2] -11.7% | [3] 16.2% | [4] 9.55% | [5] 15.2% | [6] 23.4%

C#CC(N)=O
inactive: [1] -9.6% | [2] 11.4% | [3] -0.6% | [4] -20.6% | [5] -6% | [6] 4.4%

COc1ccc(-c2c(C(C)=O)c(C)n(C3OC(CO)C(O)C(O)C3O)c(=S)c2C#N)cc1 (configuration not stated)
inactive: [1] 15.9% | [2] 34.2% | [3] 31.8% | [4] 34% | [5] 26.2% | [6] 49%

Cc1cc2ncn(C3CCCCO3)c2cc1C (configuration not stated)
inactive: [1] 8.25% | [2] -10.8% | [3] -9.4% | [4] 13.3% | [5] 3.85% | [6] -26.4%

O=C(O)c1cocc1C(=O)O
inactive: [1] 3.2% | [2] -3.4% | [3] -13.6% | [4] -14.8% | [5] -2.65% | [6] -3.95%

O=C(CCCc1ccccc1)NO
inactive: [1] 14.7% | [2] 33.6% | [3] 17.5% | [4] 3.35% | [5] 10.8% | [6] 13.6%

CC(=O)ON1CCC=NC1
inactive: [1] 19.7% | [2] 10.3% | [3] -20.4% | [4] 8.05% | [5] 3.95% | [6] -6.75%
